DT40 TDP1 no CPT: qHTS for Inhibitors of human tyrosyl-DNA phosphodiesterase 1 (TDP1): qHTS in cells in absence of CPT; Potency, µM (top dose mostly 46.2 µM), without a hit: top-dose activity change, negative = growth inhibition, actives largely listed as inhibitors; hit rate 15% among 420,000; DT40 Tdp1-/- hTDP1 cells, no CPT, ATP luminescence, 48 h; also: potency is read from the fitted curve at half-maximal effect; nearly all actives have a fitted effect of over 55% in size
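Growth of hTDP1-complemented DT40 Tdp1-knockout cells is measured by ATP luminescence after at least 48 hr compound exposure at 37 °C, with DMSO substituting for the 20 nM CPT used in the parallel screen.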
IL-1B inflam inh: qHTS for Inhibitors of Inflammasome Signaling: IL-1-beta AlphaLISA Primary Screen; THP-1 LPS/ATP IL-1B secretion, AlphaLISA, 16 h; stronger effect = lower value; activity change, % at 57.5 µM; hit rate 4.7% among 360,000; AID 743279, 2014; in the data active = activity change below about -50%; inconclusive = mostly about -30% to -49%
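THP-1 cells pretreated 1 hr with compounds (up to 57.5 uM final), then stimulated with LPS (250 ng/mL final) plus ATP (1.25 mM final); secreted IL-1B measured by AlphaLISA after 16 hr, decreased signal indicating inhibition.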
HT1080 IDH1KD tx: qHTS for induction of synthetic lethality in tumor cells producing 2HG: qHTS for the HT-1080-IDH1KD cell line; hit rate 2% among 360,000; Potency, µM (series often up to 46.1 µM), without a hit: top-dose activity, negative = toxicity, hits mostly cytotoxic; HT-1080 IDH1 knockdown viability, ATP luminescence, 48 h;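 also: potency is read from the fitted curve at half-maximal effect; 0% = DMSO wells and -100% = cell-free medium wells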
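CellTiter-Glo luminescence after 48 h compound exposure at 37 degrees C of IDH1-knockdown HT-1080 cells in 5% FBS RPMI. %Activity scaled between DMSO wells and cell-free media wells, with curves fitted and assigned curve classes.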
DT40 TDP1 CPT: qHTS for Inhibitors of human tyrosyl-DNA phosphodiesterase 1 (TDP1): qHTS in cells in presence of CPT; chicken DT40 Tdp1-/-;hTDP1 cells + 20 nM CPT, ATP luminescence, 48 h; Potency, µM (top dose mostly 46.2 µM), for the others: at the top dose activity change, negative = growth inhibition, actives largely listed as inhibitors; hit rate 12% among 420,000; also: potency is read from the fitted curve at half-maximal effect; nearly all actives have a fitted effect of over 55% in size
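Chicken DT40 Tdp1-/- cells stably complemented with human TDP1 were seeded at 400 cells/well in medium containing 20 nM camptothecin, exposed to pin-transferred compounds, and grown at 37 °C for at least 48 hr. Viability was read as ATP luminescence.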
HT1080NT lethal: qHTS for induction of synthetic lethality in tumor cells producing 2HG: qHTS for the HT-1080-NT fibrosarcoma cell line | HT-1080-NT fibrosarcoma viability, CellTiter-Glo ATP luminescence, 48 h | Potency, µM (highest dose often 46.1 µM), without a hit: at the top dose activity, negative = less viability, actives largely listed as cytotoxic | hit rate 1.6% among 360,000 | AID 686970, 2013;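 also: NT is the 2HG producing partner of a matched IDH1 knockdown line; potency is read from the fitted curve at half-maximal effect; 0% = DMSO-treated cells and -100% = media-only wells without cells; nearly all actives have a fitted effect of over 55% in size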
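A 48-hour cytotoxicity screen used HT-1080-NT cells plated 2 hours before compound delivery. ATP-based CellTiter-Glo luminescence measured viability, normalized to DMSO and no-cell controls.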
* hit, by the source's call; i = inactive; u = inconclusive; x = no result shown. Most compounds without a hit are left out; they make up all but 19% or so of the library. Unless noted, calls follow the shape of the dose curve; as a rule, active = well fitted curve in the direction sought with a large enough effect; inconclusive = small, poorly fitted or top-dose-only effect, or another doubt; inactive = no such curve, though single readings can be large; an effect the other way counts as inactive or inconclusive. Unless noted, % is scaled to controls: 0 for no effect and ±100 for the full control effect.

SMILES | DT40 TDP1 no CPT | IL-1B inflam inh | HT1080 IDH1KD tx | DT40 TDP1 CPT | HT1080NT lethal
C#CCNC(=O)C1=C[C@H](c2ccc3c(c2)OCO3)C[C@H](OCc2ccc(CO)cc2)O1 | u | -11 | 11% | u | 12%
Cc1ccc(-n2c(CNC(=O)c3cccs3)nnc2SCC(=O)NO)cc1 | 13% | 0 | 21% | 1% | 1%
Cn1nccc1-c1ccc(C(=O)NCc2ccc(Cl)cc2)c2occc12 | u | 41 | -19% | u | -30%
COc1ccc(C2NC(=S)N3C(c4ccc(OC)cc4)NC(=S)N23)cc1 (configuration not stated) | 16µM* | 0 | 11% | u | 11%
CCc1nn(CC(=O)NC(C)CC)c(=O)c2cc3c(OC)cccc3n12 (configuration not stated) | -3% | x | x | 2% | x
CCOC(=O)C1CCN(c2cc3c(cc2NC(=O)c2ccccc2)n(C)c(=O)n3C)CC1 | 8.2µM* | 9 | 5% | 21µM* | -8%
CCOc1cccc(C(=O)Nc2ccccc2C(=O)N2CCN(C)CC2)c1 | 1% | 7 | -1% | 9% | 0%
CC(C)Nc1nc(Nc2ccc(C#N)cc2)c2sccc2n1 | 26µM* | -1 | -26% | 15µM* | -1%
O=C(NCc1ccccc1)c1ccc(-c2ccc(F)c(F)c2)c2ccoc12 | u | -72* | -6% | u | u
CCCCCCCCCn1ccc(=N)cc1 | 0.15µM* | -94* | 15µM* | 0.23µM* | u
C=CCN1/C(=C(\C#N)C2=NS(=O)(=O)c3ccccc32)N(C)c2ccccc21 | -3% | -9 | 7.1µM* | 1% | 13µM*
CCCn1nc(NC(=O)c2cccs2)c2cc3ccccc3nc21 | u | -2 | 3% | u | -1%
C/C(=N\NC(=O)c1c(Cl)c(C)nn1C)c1cccc(NC(=O)c2cccc(F)c2)c1 | 23µM* | i | -1% | u | -3%
COc1ccc(Cc2nc(N)nc(N)n2)cc1 | -1% | 12 | 0% | 1% | 1%
Cc1nc2c(-c3ccccc3)c(C)nn2c(C)c1CCC(=O)NCc1cccc(Cl)c1 | -28% | x | x | -11% | x
COc1ccc(C(=O)Nc2ccc3c(c2)n(C)c(=O)n3C)cc1OC | 1% | -16 | 1% | -25% | 0%
Cc1[nH]c(C)c(S(=O)(=O)N2CCCCC2C)c1C(=O)N1CCCC1 (configuration not stated) | 13% | 11 | 7% | 2% | 2%
COCC(C)n1c(C)cc(C(=O)COC(=O)c2ccc(N3CCCC3=O)cc2)c1C (configuration not stated) | -21% | -14 | -4% | -15% | 3%
Cc1nn(Cc2noc(C(=O)NCc3ccccn3)n2)c(C)c1Br | 9% | 14 | -11% | 3% | -22%
C[C@H](NC(=O)C[C@@H]1CC[C@H]2[C@@H](COC[C@H](O)CN2Cc2ccc(C(F)(F)F)cc2)O1)c1ccccc1 | 21µM* | 1 | -2% | 18µM* | 3%
COC(=O)c1ccc(NS(=O)(=O)c2ccc3[nH]c4c(c3c2)CCCC4)cc1 | 6.5µM* | x | x | u | x
Cc1ccnc2ncccc12 | -12% | x | x | -25% | x
Cc1c(NC(=O)C(C)OC(=O)CCC2CCCC2)c(=O)n(-c2ccccc2)n1C (configuration not stated) | 2% | -7 | 16% | -2% | 8%
FC(F)(F)c1cccc(CN2CCC(c3cc(-c4cccs4)n[nH]3)CC2)c1 | 21µM* | -217* | 5.2µM* | 8.2µM* | 7.3µM*
O=C(CNCc1ccc(Cl)cc1)Nc1ccc(C(=O)N2CCCCC2)cc1 | -27% | -12 | -14% | -17% | -4%
COc1ccc(-n2ncc3c2CC(C)(C)CC3NC(=O)C2CCN(C(C)=O)CC2)cc1 (configuration not stated) | 26% | -1 | -2% | -2% | -3%
CCCNC(=O)c1cc(C2CCCCN2C(=O)c2cc(OC)c(C)c(OC)c2)on1 (configuration not stated) | u | 23 | -2% | 21µM* | 14%
